# Results taken from a collection of fitness landscapes (doi:10.1126/science.1257360).
# The full ranking holds about 140,000 sequences; the median of “enrichment ratio after two sorts for PhoP signalling” is about 0, and the highest 2% start at about 11. What follows is part of a selection rich in the highest values, with near analogues and random picks from the rest.
# B1: PhoQ; a variant is named by its letters at X, in order, P23837 (parent)
# chain: MKKLLRLFFPLSLRVRFLLATAAVVLVLSLAYGMVALIGYSVSFDKTTFRLLRGESNLFYTLAKWENNKLHVELPENIDKQSPTMTLIYDENGQLLWAQRDVPWLMKMIQPDWLKSNGFHEIEADVNDTSLLLSGDHSIQQQLQEVREDDDDAEMTHSVAVNVYPATSRMPKLTIVVVDTIPVELKSSYMVWSWFIYVLSANLLLVIPLLWVAAWWSLRPIEALAKEVRELEEHNRELLNPATTRELTSLVRNLNRLLKSERERYDKYRTTLTDLTHSLKTPLXXLQXXLRSLRSEKMSVSDAEPVMLEQISRISQQIGYYLHRASMRGGTLLSRELHPVAPLLDNLTSALNKVYQRKGVNISLDISPEISFVGEQNDFVEVMGNVLDNACKYCLEFVEISARQTDEHLYIVVEDDGPGIPLSKREVIFDRGQRVDTLRPGQGVGLAVAREITEQYEGKIVAGESMLGGARMEVIFGRQHSAPKDE
# Variants of: B1
# Experiment: enrichment ratio after two sorts for PhoP signalling (ratio (wild type AVST 3.29)); higher = more functional
# Conditions: with PhoP (E. coli)
row,Variant,enrichment ratio
1,LVPL,≤ 0.25
2,PNNY,≤ 0.25
3,WLFH,≤ 0.25
4,PLHT,≤ 0.25
5,QAAQ,≤ 0.25
6,EGTK,≤ 0.25
7,APAS,≤ 0.25
8,ALRD,≤ 0.25
9,ALMG,6.08
10,TDMK,11.7
11,ALMI,17.6
12,KDMK,≤ 0.25
13,ATPA,≤ 0.25
14,LTMK,≤ 0.25
15,ALMD,≤ 0.25
16,ATYI,≤ 0.25
17,ATMI,19.9
18,NVRS,≤ 0.25
19,HGKV,≤ 0.25
20,KGKP,≤ 0.25
21,NFLN,0.688
22,AFWR,≤ 0.25
23,ASNS,≤ 0.25
24,ADLV,8.2

row,Variant,enrichment ratio
1,ASLF,12.2
2,VRLC,≤ 0.25
3,ASHK,≤ 0.25
4,NSLF,≤ 0.25
5,ASLC,16.7
6,ASTS,9.85
7,ASLV,18.7
8,ASFM,6.83
9,KSLF,≤ 0.25
10,ASLM,15.3
11,NIYP,≤ 0.25
12,LAFW,≤ 0.25
13,YYWT,≤ 0.25
14,ASTK,≤ 0.25
15,VRLL,≤ 0.25
16,ASTQ,3.55
17,ASDK,≤ 0.25
18,ASLI,12.7
19,ASLA,14.6
20,ASLK,8.78
21,ASTI,13.9
22,ASLS,10.2
23,ASLL,19.9
24,ASWI,2.59

row,Variant,enrichment ratio
1,FNCT,≤ 0.25
2,VWPK,≤ 0.25
3,EMQV,≤ 0.25
4,RTWK,≤ 0.25
5,KHEA,≤ 0.25
6,EWFR,≤ 0.25
7,ASLT,11.9
8,ASLY,13.9
9,ASNY,≤ 0.25
10,ASMT,12
11,ASFT,1.36
12,KSLY,≤ 0.25
13,KSMT,≤ 0.25
14,ASNT,≤ 0.25
15,KHPW,≤ 0.25
16,MQFI,0.491
17,WDYP,≤ 0.25
18,ATVW,3.56
19,WCCW,≤ 0.25
20,MLYM,8.36
21,KCYM,≤ 0.25
22,MCYM,14.1
23,MCYN,11.3
24,KCYN,≤ 0.25

row,Variant,enrichment ratio
1,MLYN,1.73
2,QGPI,≤ 0.25
3,VQSP,≤ 0.25
4,FRQT,≤ 0.25
5,YETN,≤ 0.25
6,ACSK,4.64
7,ACGR,≤ 0.25
8,ACSF,13.3
9,ACSM,13.2
10,GKCK,≤ 0.25
11,TDGP,≤ 0.25
12,RGGM,≤ 0.25
13,NMRS,≤ 0.25
14,NMSA,≤ 0.25
15,HPHS,≤ 0.25
16,TGQE,24.5
17,TKQE,16.5
18,TIQC,0.791
19,RNQE,≤ 0.25
20,TQQE,44.9
21,GGQE,≤ 0.25
22,LAQE,≤ 0.25
23,YTQE,≤ 0.25
24,AIQE,≤ 0.25

row,Variant,enrichment ratio
1,TIQE,15.1
2,KMQE,≤ 0.25
3,PTQE,≤ 0.25
4,YCTL,0.295
5,YAID,≤ 0.25
6,WAIW,≤ 0.25
7,TIAS,11.1
8,HPPD,≤ 0.25
9,HRCR,≤ 0.25
10,RAAD,≤ 0.25
11,GWLP,≤ 0.25
12,FRVC,≤ 0.25
13,SQQE,≤ 0.25
14,TLQE,11.7
15,KSQE,≤ 0.25
16,KAQE,≤ 0.25
17,SLQE,≤ 0.25
18,SNQE,18.7
19,RSER,≤ 0.25
20,WLMW,≤ 0.25
21,YVFS,≤ 0.25
22,GCFM,≤ 0.25
23,EFLK,≤ 0.25
24,TFFG,≤ 0.25

row,Variant,enrichment ratio
1,TFTG,13.3
2,TFAG,2.03
3,WILG,≤ 0.25
4,TFLG,11.8
5,PFLG,≤ 0.25
6,VSRM,≤ 0.25
7,TEYG,1.95
8,LQQQ,≤ 0.25
9,KAGI,≤ 0.25
10,TAFP,0.47
11,TAGI,13.1
12,TAQQ,32.8
13,NAGI,≤ 0.25
14,YTNC,≤ 0.25
15,SRQY,≤ 0.25
16,TTYY,2.55
17,SQFA,≤ 0.25
18,TTNY,25.4
19,TTNS,3.5
20,STNY,14.2
21,YTNY,≤ 0.25
22,HVQK,≤ 0.25
23,PLIG,≤ 0.25
24,VDHE,≤ 0.25

row,Variant,enrichment ratio
1,NVTF,≤ 0.25
2,CFGF,≤ 0.25
3,TMTF,11.5
4,TMHF,1.51
5,TGGF,15
6,TMGF,13.3
7,AHGF,≤ 0.25
8,KCGF,≤ 0.25
9,VHGF,≤ 0.25
10,THGF,8.21
11,WITF,≤ 0.25
12,AIGF,11.6
13,WAVD,≤ 0.25
14,HSRC,≤ 0.25
15,RGHS,≤ 0.25
16,VKVV,≤ 0.25
17,MFSR,≤ 0.25
18,LVPR,≤ 0.25
19,GRNL,≤ 0.25
20,YHIC,≤ 0.25
21,PQKS,≤ 0.25
22,SIVS,4.88
23,PLGF,≤ 0.25
24,TLGF,12.8

row,Variant,enrichment ratio
1,NVGF,≤ 0.25
2,EYGF,≤ 0.25
3,TVHF,≤ 0.25
4,SLGF,10.1
5,MNGF,3.05
6,EEGF,≤ 0.25
7,TVGF,18.5
8,TNHF,≤ 0.25
9,TNGF,15.9
10,EIGF,17.3
11,EVNL,≤ 0.25
12,TCLE,≤ 0.25
13,KQLE,≤ 0.25
14,DCCE,≤ 0.25
15,THTS,1.63
16,SNKW,≤ 0.25
17,SQFG,≤ 0.25
18,TNGD,≤ 0.25
19,MNGL,9.61
20,MNGI,5.05
21,TNGI,15.2
22,TLQF,15.7
23,TLHF,≤ 0.25
24,KAQF,≤ 0.25

row,Variant,enrichment ratio
1,TNGL,12.6
2,TNNL,0.757
3,DQWL,≤ 0.25
4,LLTH,≤ 0.25
5,CFSY,≤ 0.25
6,QPRN,≤ 0.25
7,FNQY,≤ 0.25
8,DTFM,≤ 0.25
9,LQVE,≤ 0.25
10,AMMD,≤ 0.25
11,AMMQ,13.1
12,AMMS,1.12
13,AMMI,15
14,NMMI,≤ 0.25
15,AMMV,21.8
16,AIMQ,≤ 0.25
17,ADMQ,≤ 0.25
18,AMPV,≤ 0.25
19,GMVM,3.22
20,SNKV,≤ 0.25
21,QQCV,≤ 0.25
22,HHKS,≤ 0.25
23,ISVD,≤ 0.25
24,AFGA,≤ 0.25

row,Variant,enrichment ratio
1,NYGC,≤ 0.25
2,WHYL,≤ 0.25
3,QGWY,75.8
4,QGPY,≤ 0.25
5,QGGY,14.3
6,QPGY,≤ 0.25
7,FFGY,≤ 0.25
8,FFWY,≤ 0.25
9,AGIM,11.8
10,TQGM,14.5
11,AGDM,≤ 0.25
12,SAIM,11.6
13,NAIM,≤ 0.25
14,QEIM,≤ 0.25
15,TQWM,≤ 0.25
16,MMIM,≤ 0.25
17,AGRM,≤ 0.25
18,MEIM,48.5
19,TQRM,≤ 0.25
20,SAWM,3.72
21,GPHN,≤ 0.25
22,RDSY,≤ 0.25
23,HQTV,≤ 0.25
24,ISLP,≤ 0.25

row,Variant,enrichment ratio
1,DTRI,1.89
2,VMYN,≤ 0.25
3,SGIM,23.7
4,SRIM,13.7
5,TGIM,≤ 0.25
6,SEWM,3.99
7,ITIM,≤ 0.25
8,SEIM,15.1
9,STIM,15.3
10,RGIM,≤ 0.25
11,KYIM,≤ 0.25
12,YTIM,1.25
13,SGRM,≤ 0.25
14,SGDM,≤ 0.25
15,NCFV,≤ 0.25
16,ACCP,≤ 0.25
17,AHDV,≤ 0.25
18,IAPL,0.723
19,FWFH,≤ 0.25
20,NRLH,≤ 0.25
21,YSSN,≤ 0.25
22,SAGD,≤ 0.25
23,SLIM,≤ 0.25
24,TQIV,1.59

row,Variant,enrichment ratio
1,TQIM,17.9
2,TQGH,18.9
3,SNIM,≤ 0.25
4,TQGP,≤ 0.25
5,IQGH,≤ 0.25
6,SAGM,12.9
7,SQIM,20.8
8,TQPM,≤ 0.25
9,SAPM,2.5
10,YRHV,≤ 0.25
11,SCLV,9.82
12,QTDD,≤ 0.25
13,AISA,10.4
14,AFMR,≤ 0.25
15,MLCP,≤ 0.25
16,HKNV,≤ 0.25
17,RAQI,≤ 0.25
18,MIHT,≤ 0.25
19,DVMK,≤ 0.25
20,WFDE,≤ 0.25
21,HTHH,≤ 0.25
22,ADIM,≤ 0.25
23,TQGG,1.42
24,TQGQ,28

row,Variant,enrichment ratio
1,TQGA,2.57
2,ATIM,19.5
3,YDIM,≤ 0.25
4,TDIS,1.04
5,HSAY,≤ 0.25
6,EAHH,≤ 0.25
7,YEYT,≤ 0.25
8,DFEY,≤ 0.25
9,TSCC,17.3
10,KYCC,≤ 0.25
11,IQCC,≤ 0.25
12,SQCC,8.97
13,SSCC,17.1
14,SNCC,14.7
15,SRCC,0.803
16,KSCC,≤ 0.25
17,SICC,17.3
18,NSCC,≤ 0.25
19,SSTC,10.3
20,WICC,≤ 0.25
